PubChem BioAssay (EPA / NIEHS)
Results filed as inconclusive are left out. Activity calls are given as the source filed them. How the source made its calls, unless noted: active means hit-call score of the fitted dose curve at least 0.9, where 1 is the maximum; inconclusive means response in the unintended direction; inactive means score below 0.9.

Tests used:
[1] = read-out: Cytochrome P450 3A4 (Homo sapiens) (UniProt P08684); test: CLD_CYP3A4_24hr: CellzDirect (CLD) Gene Expression Assay for xenobiotic metabolism (CYP3A4) at 24 hours (AID 2283689)
Summary of the method: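 Primary human hepatocytes from two donors dosed daily with fresh compound for two days, 0.2% DMSO vehicle. CYP3A4 mRNA at 24 hr by qNPA chemiluminescence; gain-of-signal fit versus DMSO, cytotoxicity flagged by morphology.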

[2] = read-out: organic anion transporter (SLCO1B1), SLCO1B1 (gene 10599); test: CLD_SLCO1B1_24hr: CellzDirect (CLD) Gene Expression Assay for organic anion transporter (SLCO1B1) at 24 hours (AID 2283690)
Summary of the method: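 Primary human hepatocytes (two donor preparations) dosed daily for two days with chemicals at multiple concentrations, 0.2% DMSO vehicle. SLCO1B1 mRNA at 24 h measured by qNPA chemiluminescence; induction fitted relative to DMSO.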

[3] = read-out: alkyl and aryl transferase (GSTA2), GSTA2 (gene 2939); test: CLD_GSTA2_24hr: CellzDirect (CLD) Gene Expression Assay for alkyl and aryl transferase (GSTA2) at 24 hours (AID 2283693)
Summary of the method: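 Primary human hepatocytes (two donor preparations) dosed daily for two days with chemicals at multiple concentrations (vehicle 0.2% DMSO); GSTA2 mRNA at 24 h measured by qNPA chemiluminescence, gain-of-signal versus DMSO.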

[4] = read-out: ABC Transporter (ABCB1), ABCB1 (gene 5243); test: CLD_ABCB1_48hr: CellzDirect (CLD) Gene Expression Assay for ABC Transporter (ABCB1) at 48 hours (AID 2283695)
Summary of the method: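 Primary human hepatocytes from two donor preparations dosed daily on two consecutive days with 0.2% DMSO vehicle. Harvest at 48 h. ABCB1 mRNA quantified by qNPA with chemiluminescence and fitted for gain of signal versus DMSO.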

[5] = read-out: glucuronosyltransferase (UGT1A1), UGT1A1 (gene 54658); test: CLD_UGT1A1_24hr: CellzDirect (CLD) Gene Expression Assay for glucuronosyltransferase (UGT1A1) at 24 hours (AID 2283696)
Summary of the method: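 Primary human hepatocytes from two donor preparations were dosed (0.2% DMSO vehicle) and harvested at 24 h; UGT1A1 mRNA induction was quantified by chemiluminescent qNPA, fitted as gain relative to DMSO.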

[6] = read-out: Cytochrome P450 2C19 (Homo sapiens) (UniProt P33261); test: CLD_CYP2C19_48hr: CellzDirect (CLD) Gene Expression Assay for xenobiotic metabolism (CYP2C19) at 48 hours (AID 2283700);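 further: fitted upward so actives raise CYP2C19 mRNA above the 0.2% DMSO vehicle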
Summary of the method: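 Primary human hepatocytes (two donor preparations) dosed daily for two days, harvested at 48 h; CYP2C19 mRNA induction measured by qNPA chemiluminescence. Gain-of-signal fitted relative to 0.2% DMSO vehicle as baseline.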

[7] = read-out: Cytochrome P450 2C9 (Homo sapiens) (UniProt P11712); test: CLD_CYP2C9_48hr: CellzDirect (CLD) Gene Expression Assay for xenobiotic metabolism (CYP2C9) at 48 hours (AID 2283701; active means hit-call score of the fitted dose curve at least 0.9, where 1 is the maximum; inactive means score below 0.9)
Summary of the method: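 Primary human hepatocytes (two donor preparations) dosed daily for two days with test chemicals, 0.2% DMSO vehicle; harvested at 48 h. mRNA induction quantified by qNPA chemiluminescence, fitted for gain of signal against DMSO baseline; cytotoxicity annotated from phase-contrast morphology.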

[8] = CLD_ACTIN_48hr: CellzDirect (CLD) Gene Expression Assay for Baseline Control (Actin) at 48 hours (AID 2283702)
Summary of the method: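 Primary human hepatocytes (two donor preparations) dosed daily for two days with ToxCast chemicals at multiple concentrations versus 0.2% DMSO vehicle; harvested at 48 h. Actin mRNA measured as a background control by quantitative nuclease protection assay with chemiluminescence.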

[9] = read-out: xenobiotic metabolism (CYP1A2), CYP1A2 (gene 1544); test: CLD_CYP1A2_48hr: CellzDirect (CLD) Gene Expression Assay for xenobiotic metabolism (CYP1A2) at 48 hours (AID 2283703)
Summary of the method: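 Primary human hepatocytes from two donor preparations were dosed daily for two days at multiple concentrations in 0.2% DMSO vehicle. CYP1A2 mRNA was measured at 48 hours by chemiluminescent quantitative nuclease protection assay, with gain of signal fitted versus DMSO and cytotoxicity annotated from morphology.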

[10] = read-out: Broad substrate specificity ATP-binding cassette transporter ABCG2 (Homo sapiens) (UniProt Q9UNQ0); test: CLD_ABCG2_48hr: CellzDirect (CLD) Gene Expression Assay for ABC Transporter (ABCG2) at 48 hours (AID 2283704);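 on AC50: potency for induction of ABCG2 mRNA above the DMSO baseline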
Summary of the method: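 Primary human hepatocytes from two donors, dosed daily for 2 days, 0.2% DMSO vehicle, several concentrations. ABCG2 mRNA at 48 h by qNPA chemiluminescence, gain fitted versus DMSO; cytotoxicity flagged by morphology.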

[11] = read-out: xenobiotic metabolism (CYP1A1), CYP1A1 (gene 1543); test: CLD_CYP1A1_48hr: CellzDirect (CLD) Gene Expression Assay for xenobiotic metabolism (CYP1A1) at 48 hours (AID 2283705)
Summary of the method: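 Primary human hepatocytes from two donors dosed daily for two days at multiple concentrations, 0.2% DMSO vehicle; CYP1A1 mRNA induction at 48 h by qNPA chemiluminescence. Cytotoxicity noted by phase-contrast morphology.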

[12] = read-out: organic anion transporter (SLCO1B1), SLCO1B1 (gene 10599); test: CLD_SLCO1B1_48hr: CellzDirect (CLD) Gene Expression Assay for organic anion transporter (SLCO1B1) at 48 hours (AID 2283707)
Summary of the method: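 Primary human hepatocytes from two donor preparations dosed daily for two days with multiple concentrations, 0.2% DMSO vehicle. SLCO1B1 mRNA at 48 h by quantitative nuclease protection assay, chemiluminescence; gain-of-signal fitted versus DMSO.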

[13] = read-out: alkyl and aryl transferase (GSTA2), GSTA2 (gene 2939); test: CLD_GSTA2_48hr: CellzDirect (CLD) Gene Expression Assay for alkyl and aryl transferase (GSTA2) at 48 hours (AID 2283708);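 further: active means mRNA induction above DMSO vehicle baseline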
Summary of the method: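 Primary human hepatocytes dosed daily for two days (0.2% DMSO vehicle), harvested at 48 h. GSTA2 mRNA induction measured by quantitative nuclease protection assay with chemiluminescent imaging, fitted for gain of signal relative to DMSO.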

[14] = read-out: glucuronosyltransferase (UGT1A1), UGT1A1 (gene 54658); test: CLD_UGT1A1_48hr: CellzDirect (CLD) Gene Expression Assay for glucuronosyltransferase (UGT1A1) at 48 hours (AID 2283709);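 further: actives increase expression relative to DMSO so potency refers to induction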
Summary of the method: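 Human primary hepatocytes dosed daily for two days (0.2% DMSO vehicle), harvested at 48 h. UGT1A1 mRNA induction measured by quantitative nuclease protection assay with chemiluminescence; gain of signal versus DMSO; cytotoxicity flagged from morphology.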

[15] = read-out: sulfotransferase (SULT2A), SULT2A1 (gene 6822); test: CLD_SULT2A_48hr: CellzDirect (CLD) Gene Expression Assay for sulfotransferase (SULT2A) at 48 hours (AID 2283710);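 further: hits raise SULT2A1 transcript above the 0.2% DMSO vehicle baseline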
Summary of the method: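 Primary human hepatocytes (two donor preparations) dosed daily for two days with chemicals at multiple concentrations, vehicle 0.2% DMSO; SULT2A1 mRNA induction at 48 h by quantitative nuclease protection assay, chemiluminescent read-out, fitted for gain of signal versus DMSO.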

[16] = STM_H9_OrnithineISnorm_perc: Stemina devTOX quickPredict H9 human embryonic stem cell (hESC)-based Assay for Ornithine (ORN) Metabolite Biomarker, Normalized (AID 2283712; active means hit-call score of the fitted dose curve at least 0.9, where 1 is the maximum; inactive means score below 0.9;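 further: ornithine released into spent medium during last day measured by mass spectrometry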)
Summary of the method: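 Undifferentiated pluripotent H9 hESCs were exposed to compound for 72h, with media and compound replaced every 24h. Ornithine in final 24-h conditioned media was measured by UPLC-HRMS, normalized to 13C-labeled spike-in standard and to median 0.1% DMSO control.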

[17] = STM_H9_CystineISnorm_perc: Stemina devTOX quickPredict H9 human embryonic stem cell (hESC)-based Assay for Cystine (CYSS) Metabolite Biomarker, Normalized (AID 2283713; active means hit-call score of the fitted dose curve at least 0.9, where 1 is the maximum; inactive means score below 0.9)
Summary of the method: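 Undifferentiated H9 hESCs were exposed to compound for 72h, with medium and compound replaced every 24h. Final-24h conditioned medium was deproteinized and analyzed by UPLC-HRMS. Cystine EIC area was normalized to spiked C13 standard and 0.1% DMSO median.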

[18] = CEETOX_H295R_MTT_cell_viability: Viability Assessment in the CeeTox HT-H295R MTT Assay (AID 2283718; active means hit-call score of the fitted dose curve at least 0.9, where 1 is the maximum; inactive means score below 0.9;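 on AC50: curve fitted both ways so AC50 may mark viability loss or gain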)
Summary of the method: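 MTT reduction (0.5 mg/ml, 4 h at 37 C; absorbance at 570 and 650 nm) gave viability as background-corrected percent change versus controls. H295R cells had 48 h forskolin (10 uM) prestimulation, then 48 h chemical exposure at 0.1% DMSO.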

[19] = read-out: Cytochrome P450 2B6 (Homo sapiens) (UniProt P20813); test: CLD_CYP2B6_48hr: CellzDirect (CLD) Gene Expression Assay for xenobiotic metabolism (CYP2B6) at 48 hours (AID 2283699);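 further: actives raise transcript level above DMSO so potency reflects induction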
Summary of the method: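 Primary human hepatocytes dosed daily for two days over multiple concentrations, 0.2% DMSO vehicle; CYP2B6 mRNA quantified at 48 h by qNPA chemiluminescence. Induction fitted as gain of signal versus DMSO; cytotoxicity annotated by morphology.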

[20] = read-out: HMG-CoA synthase (HMGCS2), HMGCS2 (gene 3158); test: CLD_HMGCS2_48hr: CellzDirect (CLD) Gene Expression Assay for HMG-CoA synthase (HMGCS2) at 48 hours (AID 2283711)
Summary of the method: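 Primary human hepatocytes from two donors dosed daily for two days, 0.2% DMSO vehicle. HMGCS2 mRNA measured 48 h after dosing by quantitative nuclease protection assay with chemiluminescent read-out; induction fitted relative to DMSO, cytotoxicity flagged by microscopy.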

Measured: AC50

Sequence of Broad substrate specificity ATP-binding cassette transporter ABCG2 (Homo sapiens) (Q9UNQ0 whole entry, looked up): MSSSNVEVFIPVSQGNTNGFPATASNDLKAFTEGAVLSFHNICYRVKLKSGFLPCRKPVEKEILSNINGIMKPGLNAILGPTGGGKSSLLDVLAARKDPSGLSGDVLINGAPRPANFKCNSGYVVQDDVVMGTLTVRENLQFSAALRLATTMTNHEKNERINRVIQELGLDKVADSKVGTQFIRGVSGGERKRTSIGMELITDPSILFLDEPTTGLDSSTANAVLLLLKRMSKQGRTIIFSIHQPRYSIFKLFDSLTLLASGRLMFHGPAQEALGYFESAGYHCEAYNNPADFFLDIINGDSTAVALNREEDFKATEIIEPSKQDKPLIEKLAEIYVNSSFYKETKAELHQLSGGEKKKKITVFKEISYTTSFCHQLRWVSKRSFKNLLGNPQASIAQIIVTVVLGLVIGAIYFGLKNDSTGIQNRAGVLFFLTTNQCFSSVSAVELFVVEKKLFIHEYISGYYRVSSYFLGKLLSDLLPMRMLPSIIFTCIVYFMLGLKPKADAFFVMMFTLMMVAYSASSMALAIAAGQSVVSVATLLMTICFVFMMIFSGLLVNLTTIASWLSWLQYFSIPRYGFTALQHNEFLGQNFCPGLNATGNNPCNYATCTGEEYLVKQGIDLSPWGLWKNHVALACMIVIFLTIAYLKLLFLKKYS
Sequence of Cytochrome P450 2C19 (Homo sapiens) (P33261 whole entry, looked up): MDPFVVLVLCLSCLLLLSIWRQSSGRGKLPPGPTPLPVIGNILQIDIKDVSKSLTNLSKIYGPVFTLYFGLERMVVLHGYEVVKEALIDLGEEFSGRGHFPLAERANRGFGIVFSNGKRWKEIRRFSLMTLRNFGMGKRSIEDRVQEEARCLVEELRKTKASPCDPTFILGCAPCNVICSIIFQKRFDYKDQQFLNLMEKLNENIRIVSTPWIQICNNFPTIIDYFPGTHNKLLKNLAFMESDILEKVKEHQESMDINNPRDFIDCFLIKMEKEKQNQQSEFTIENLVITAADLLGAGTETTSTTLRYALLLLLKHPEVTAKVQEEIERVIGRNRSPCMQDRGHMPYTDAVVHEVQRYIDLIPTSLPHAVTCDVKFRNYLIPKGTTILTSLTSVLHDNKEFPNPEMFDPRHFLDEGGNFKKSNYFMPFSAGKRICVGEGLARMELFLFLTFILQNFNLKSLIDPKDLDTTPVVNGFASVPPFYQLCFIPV
Sequence of Cytochrome P450 3A4 (Homo sapiens) (P08684 whole entry, looked up): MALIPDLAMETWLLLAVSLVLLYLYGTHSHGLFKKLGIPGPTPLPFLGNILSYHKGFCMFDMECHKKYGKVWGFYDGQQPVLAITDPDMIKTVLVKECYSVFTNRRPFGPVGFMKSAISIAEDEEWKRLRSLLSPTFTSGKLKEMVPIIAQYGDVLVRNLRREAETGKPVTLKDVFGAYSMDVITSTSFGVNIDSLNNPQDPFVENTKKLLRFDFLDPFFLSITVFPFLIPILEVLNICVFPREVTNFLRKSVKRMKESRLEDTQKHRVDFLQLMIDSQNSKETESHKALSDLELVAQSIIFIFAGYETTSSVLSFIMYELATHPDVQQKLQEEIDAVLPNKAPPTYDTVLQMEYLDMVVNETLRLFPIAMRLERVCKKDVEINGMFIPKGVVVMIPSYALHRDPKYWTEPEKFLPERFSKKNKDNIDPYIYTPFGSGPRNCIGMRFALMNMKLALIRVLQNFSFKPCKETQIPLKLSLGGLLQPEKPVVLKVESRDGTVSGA

COc1nc(C)nc(NC(=O)NS(=O)(=O)c2ccccc2Cl)n1
not listed: [15] | [16] | [17] | [18] | [19] | [20]
inactive: all other assays above

CCc1nn(C)c(C(=O)NCc2ccc(C(C)(C)C)cc2)c1Cl
active: [1] 20 µM | [10] 26.2 µM | [11] 8.98 µM | [15] 20 µM | [16] 1.84 µM | [17] 1.82 µM
inactive: [2] | [3] | [4] | [13]

CCOC(=O)C(Cl)Cc1cc(-n2nc(C)n(C(F)F)c2=O)c(F)cc1Cl (centres undefined)
inactive: [3] | [4] | [5] | [6] | [7] | [11] | [13] | [14] | [15]
active: [1] 20 µM | [18] 0.0412 µM

CCCCNC(=O)n1c(NC(=O)OC)nc2ccccc21
inactive: [1] | [3] | [4] | [5] | [6] | [13] | [14]
active: [9] 6.67 µM | [11] 33.1 µM | [16] 6.13 µM | [17] 8.39 µM | [18] 0.015 µM

CCCCNC(=O)OCC#CI
inactive: [1] | [3] | [4] | [5] | [6] | [8] | [9] | [10] | [11] | [13]

COC(=O)c1ccccc1C(=O)OC
not listed: [6] | [8] | [11]
inactive: all other assays above
